Assay results from PubChem BioAssay.
Active and inactive are the calls of the source. How the calls were made is not given here.

Assay: liver-stage malaria parasite load reduction – cell-based, known kinase inhibitor set, luminescence, hepatoma host viability (AID 624392);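 further: infected cells incubated roughly two days before readout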
Conditions: Plasmodium liver stage in hepatoma cells, luciferase luminescence, concentration not given here; liver cell % of control: measured here: host liver cell viability; parasite % of control: stronger effect = lower value

| Structure (SMILES) | parasite % of control | liver cell % of control |
| --- | --- | --- |
| COc1cc(C(=O)NC2CCN(C)CC2)ccc1Nc1ncc2c(n1)N(Cc1ccccc1)CCC(=O)N2C | 579% (inactive) | 97.7% |
| CN(C)C1=NC(=O)C(=Cc2ccc(-c3ccc(S(N)(=O)=O)cc3)o2)S1 | 84.6% (inactive) | 99.8% |
| NC1CCC(Nc2nc(Nc3ccc(S(=O)(=O)N4CCCCC4)cc3)c3ncn(-c4ccccc4)c3n2)CC1 (centres undefined) | 336% (inactive) | 103% |
| COc1cc(NC(=O)c2cnc(N)s2)cc(C(=O)Nc2cccc(C(F)(F)F)c2)c1 | 79% (inactive) | 98.2% |
| Cc1ccc(-c2c(C(=O)CCl)n(CCO)c3ncnc(N)c23)cc1 | 86.5% (inactive) | 90.7% |
| CS(=O)(=O)Nc1ccc(-c2ccc(C=C3SC(N)=NC3=O)o2)cc1 | 130% (inactive) | 105% |
| O=C(Nc1cccc(-c2csc(Nc3ccccc3)n2)c1)c1ccccc1 | 31.8% (inactive) | 102% |
| CCN1C(=O)CC(C(C)C)N(C2CCCC2)c2nc(Nc3ccc(C(=O)NC4CCN(C)CC4)cc3OC)ncc21 (centres undefined) | 87.6% (inactive) | 102% |
| CCN1CCN(Cc2ccc(NC(=O)c3cc(NC(=O)c4nccnc4N)cc(OC)c3)cc2C(F)(F)F)CC1 | 64.5% (inactive) | 98.4% |
| O=C(Nc1ccc(-c2csc(Nc3cccc(C(F)(F)F)c3)n2)cc1)c1ccccc1 | 69.1% (inactive) | 106% |
| COc1cc(NC(=O)c2ccnc(N)c2)cc(C(=O)Nc2cccc(C(F)(F)F)c2)c1 | 89.2% (inactive) | 96.6% |
| C=CC(=O)Nc1cccc(Oc2ccnc(Nc3ccc(N4CCN(C)CC4)cc3)n2)c1 | 162% (inactive) | 106% |
| NS(=O)(=O)c1ccc(-c2cccc(C=C3SC(=O)NC3=O)c2)cc1 | 17% (inactive) | 87.7% |
| CCN1CCN(Cc2ccc(NC(=O)c3ccc(C)c(NC(=O)c4csc(-c5ccncc5)n4)c3)cc2C(F)(F)F)CC1 | 126% (inactive) | 99.6% |
| CC(C)Oc1cc(C(=O)N2CCC(N3CCCCC3)CC2)ccc1Nc1nnc(Cl)c(Nc2ccccc2S(C)(=O)=O)n1 | 81.6% (inactive) | 98.2% |
| Cc1cn(-c2cc(C(=O)Nc3ccc(C)c(NC(=O)N4CCNC4=O)c3)cc(C(F)(F)F)c2)cn1 | 72.3% (inactive) | 98.1% |
| O=c1[nH]c2ccccc2c2ncnc(Nc3ccc(OC(F)(F)F)cc3)c12 | 119% (inactive) | 101% |
